Results filed as inconclusive are left out. Calls of active or inactive are those of the source. Calls follow the shape of the full dose curve.
Key:
[1] = target: Acetylcholinesterase (Homo sapiens) (UniProt P22303); experiment: Acetylcholinesterase (AChE) small molecule antagonists: colormetric cell-based qHTS assay (AID 1347395); also: nearly all actives have a fitted effect of over 30% in size
How it was run: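 Homogeneous whole-cell format. SH-SY5Y cells seeded overnight, dosed with compound (30 min, 37 C, 5% CO2), then given DTNB/acetylthiocholine cocktail for 90 min at 37 C; colorimetric signal.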

[2] = target: Acetylcholinesterase (Homo sapiens) (UniProt P22303); experiment: Acetylcholinesterase (AChE) small molecule antagonists: enzyme-based qHTS assay (AID 1347397); settings: Potency: AChE enzyme activity inhibition; outcome: AChE enzyme activity inhibition; also: nearly all actives have a fitted effect of over 55% in size
How it was run: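 Human recombinant acetylcholinesterase; substrate acetylthiocholine; thiocholine quantified with DTNB (colorimetric). Compound preincubation 30 min RT; reaction 10 min RT.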

[3] = target: Acetylcholinesterase (Homo sapiens) (UniProt P22303); experiment: Acetylcholinesterase (AChE) small molecule antagonists: fluorescence cell-based qHTS assay (AID 1347398); settings: Potency: AChE activity; outcome: AChE activity; also: nearly all actives have a fitted effect of over 50% in size
How it was run: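 Thiocholine generated from acetylthiocholine by SH-SY5Y cell AChE is detected with Thiolite Green (Ex/Em 490/520 nm) after 40 min at room temperature, following 30 min compound pretreatment at 37 C.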

[4] = target: Acetylcholinesterase (Homo sapiens) (UniProt P22303); experiment: Acetylcholinesterase (AChE) small molecule antagonists: enzyme-based qHTS assay with human liver microsomes (AID 1347399); settings: Potency: qHTS inhibition; outcome: qHTS inhibition; also: nearly all actives have a fitted effect of over 60% in size
How it was run: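 Recombinant human AChE (50 mU/mL in the enzyme mix) and human liver microsomes (0.25 mg/mL final) were preincubated with compound and NADPH (0.25 mg/mL final) for 30 min at 37 C. Acetylthiocholine/DTNB was then added; thiocholine was read colorimetrically after 10 min at room temperature.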
% is scaled to controls: 0 for no effect and ±100 for the full control effect.

Chain of Acetylcholinesterase (Homo sapiens) (P22303 whole entry, looked up): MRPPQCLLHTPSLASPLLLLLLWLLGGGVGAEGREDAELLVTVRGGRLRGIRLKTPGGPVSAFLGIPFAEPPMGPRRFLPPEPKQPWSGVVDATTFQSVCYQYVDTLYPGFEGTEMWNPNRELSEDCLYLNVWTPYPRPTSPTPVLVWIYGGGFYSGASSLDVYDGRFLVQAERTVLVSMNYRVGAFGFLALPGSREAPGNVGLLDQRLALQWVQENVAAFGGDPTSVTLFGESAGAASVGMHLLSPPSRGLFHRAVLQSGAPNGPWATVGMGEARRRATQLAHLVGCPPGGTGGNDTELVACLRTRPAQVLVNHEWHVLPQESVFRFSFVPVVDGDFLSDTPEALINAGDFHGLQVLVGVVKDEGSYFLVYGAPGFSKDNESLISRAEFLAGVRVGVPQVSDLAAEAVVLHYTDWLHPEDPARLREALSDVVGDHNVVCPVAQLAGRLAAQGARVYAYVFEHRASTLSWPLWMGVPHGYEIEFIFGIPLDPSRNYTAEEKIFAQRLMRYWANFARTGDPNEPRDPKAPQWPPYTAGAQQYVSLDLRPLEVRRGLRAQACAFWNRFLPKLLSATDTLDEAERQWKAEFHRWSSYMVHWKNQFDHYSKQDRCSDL

COc1cc(NS(=O)(=O)c2ccc(N)cc2)nc(C)n1
inactive: Potency [1] | Potency [2] | Potency [3] | Potency [4]

CC(C)COC(=O)C(C)C
inactive: Potency [1] | Potency [2] | Potency [3] | Potency [4]

C#CC(O)CCCCC (configuration not stated)
inactive: Potency [1] | Potency [2] | Potency [3] | Potency [4]

CCc1ccc(C=O)cc1
inactive: Potency [1] | Potency [2] | Potency [3] | Potency [4]

CCOC(=O)N1CCC(Nc2ccc(Cl)cc2N)CC1
inactive: Potency [1] | Potency [2] | Potency [3] | Potency [4]

O=S(=O)(O)c1cc(I)c(O)c2ncccc12
inactive: Potency [1] | Potency [2] | Potency [3] | Potency [4]

CCC1CCCCC1
inactive: Potency [1] | Potency [2] | Potency [3] | Potency [4]

C[C@@H]1CN(c2c(F)c(F)c3c(=O)c(C(=O)O)cn(C4CC4)c3c2F)C[C@H](C)N1
inactive: activity, negative = inhibition [1] -2.8% [at 23.6 µM] | activity change, negative = inhibition [2] -0.831% [at 23.6 µM] | activity change, negative = inhibition [3] 0.907% [at 23.8 µM] | activity change, negative = inhibition [4] -1.43% [at 23.6 µM]

C=C(C)[C@@H]1CC[C@@H](C)C[C@@H]1O
inactive: Potency [1] | Potency [2] | Potency [3] | Potency [4]

c1ccc(CN(CC2=NCCN2)c2ccccc2)cc1
inactive: Potency [1] | Potency [2] | Potency [3] | Potency [4]

CC(=O)OC(C)C[N+](C)(C)C (configuration not stated)
inactive: Potency [1] | Potency [2] | Potency [3] | Potency [4]

O=c1c(O)c(-c2ccc(O)cc2O)oc2cc(O)cc(O)c12
inactive: Potency [1] | Potency [2] | Potency [3] | Potency [4]

CN1CCN(CC(=O)N2c3ccccc3C(=O)Nc3cccnc32)CC1
inactive: activity, negative = inhibition [1] 0.44% [at 10.5 µM] | activity change, negative = inhibition [2] 0.584% [at 10.5 µM] | activity change, negative = inhibition [3] 5.87% [at 10.5 µM] | activity change, negative = inhibition [4] -0.472% [at 10.5 µM]

From PubChem BioAssay (Tox21)
